From PubChem
PLK1 PBD block: inhibitors of human PLK1 polo-box domain binding | actives 2.8% (n = 360,000) | Potency, µM, for inactives: max response, negative = inhibition, most hits filed as inhibitors | AID 720504 | Plk1 PBD binding of FITC phosphopeptide, fluorescence polarization; note: series mostly up to about 57 µM; % is set by controls: 0 for no effect and ±100 for the full control effect; nearly all actives have a fitted effect of over 65% in size
HP1b chromo inh: HP1-beta chromodomain-methylated histone interaction inhibition; P83916; AlphaScreen HP1-beta / biotin-H3K9me3 peptide binding; Potency, µM (doses to about 114 µM), inactives show at the highest dose activity change, negative = inhibition, usual class: inhibitors; actives 0.56% (n = 390,000); AID 540317; note: nearly all actives have a fitted effect of over 70% in size
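HP1-beta protein (50 nM final) preincubated 30 min at room temperature with biotinylated H3(1-18)K9me3 peptide (50 nM) in PBS pH 7.4, 0.01% Tween-20, then compound added for 30 min. AlphaScreen streptavidin donor/nickel chelate acceptor beads (10 ug/mL final), 30 min dark, luminescence read.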
JMJD2A Tudor inh: JMJD2A Tudor domain (human) inhibition | Potency, µM (series often up to 114 µM), without a hit: at the top dose activity change, negative = inhibition, most hits filed as inhibitors | actives 4.4% (n = 390,000) | AlphaScreen JMJD2A-Tudor / H3K4me3 peptide binding | O75164 | AID 504339; note: % is set by controls: 0 for no effect and ±100 for the full control effect; nearly all actives have a fitted effect of over 50% in size
VDR inh: blocks the human vitamin D receptor; VDR-SRC2-3 peptide fluorescence polarization, 2 h; Potency, µM, for the others: max response, negative = inhibition, actives largely listed as inhibitors; P11473; AID 504847; actives 0.93% (n = 400,000); note: % is set by controls: 0 for no effect and ±100 for the full control effect
Target sequence (P11473 whole entry, looked up): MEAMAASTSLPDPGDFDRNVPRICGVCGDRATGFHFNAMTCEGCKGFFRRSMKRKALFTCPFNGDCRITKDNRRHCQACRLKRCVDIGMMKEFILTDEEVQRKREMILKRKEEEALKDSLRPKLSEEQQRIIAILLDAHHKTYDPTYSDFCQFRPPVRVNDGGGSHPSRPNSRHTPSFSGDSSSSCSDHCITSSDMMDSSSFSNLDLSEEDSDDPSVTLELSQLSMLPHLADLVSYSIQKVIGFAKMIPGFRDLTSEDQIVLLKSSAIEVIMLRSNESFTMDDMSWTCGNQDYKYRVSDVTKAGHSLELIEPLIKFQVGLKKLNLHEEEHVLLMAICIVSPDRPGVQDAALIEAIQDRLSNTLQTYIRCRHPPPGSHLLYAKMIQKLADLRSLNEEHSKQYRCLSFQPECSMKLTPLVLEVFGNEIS
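Signal is fluorescence polarization, reporting how far test compounds block the interaction of VDR with the SRC2-3 coregulator peptide after a 2 h room-temperature incubation.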
G9a block: blocks human histone lysine methyltransferase G9a; Q96KQ7; G9a H3K9 monomethylation, AlphaScreen, 2 h; Potency, µM (doses to about 102 µM), without a hit: top-dose activity, negative = inhibition, usual class: inhibitors; actives 8.8% (n = 350,000); note: % is set by controls: 0 for no effect and ±100 for the full control effect; nearly all actives have a fitted effect of over 75% in size
Target sequence (Q96KQ7 913-1193 limits assumed): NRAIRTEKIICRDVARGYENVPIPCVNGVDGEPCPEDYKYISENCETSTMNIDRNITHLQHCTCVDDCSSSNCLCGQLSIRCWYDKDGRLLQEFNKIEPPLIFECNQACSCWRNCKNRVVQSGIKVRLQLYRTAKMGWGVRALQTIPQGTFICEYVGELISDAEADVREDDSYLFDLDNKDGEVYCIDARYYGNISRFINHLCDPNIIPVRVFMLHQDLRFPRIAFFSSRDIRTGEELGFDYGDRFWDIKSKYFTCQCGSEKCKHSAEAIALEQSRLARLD
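Signal arises when biotinylated H3K9 peptide, once monomethylated, bridges streptavidin donor and antibody-captured acceptor beads. Enzyme at 20 nM was preincubated 15 min with test compounds; peptide 500 nM and SAM 20 uM then reacted for 2 h.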
BAZ2B inh: BAZ2B (human) inhibition. AlphaScreen BAZ2B-H3K14Ac peptide displacement. Q9UIF8. AID 504333. actives 4.4% (n = 360,000). Potency, µM (top dose mostly 114 µM), inactives show at the top dose activity change, negative = inhibition, actives largely listed as inhibitors; note: % is set by controls: 0 for no effect and ±100 for the full control effect; nearly all actives have a fitted effect of over 60% in size
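BAZ2B (50 nM) with biotin-H3(5-23)K14Ac peptide (50 nM) in PBS pH 7.4, 0.01% Tween-20, preformed 30 min, then compound 30 min at room temperature; top concentration 110uM. AlphaScreen streptavidin donor/nickel chelate acceptor beads (10 ug/mL final), 20 min dark, signal read.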
The depositor's hits bear a star; ? = inconclusive; nt = not tested or not shown; [ ] = another dose, or the depositor's remark. Sampled rows, rich in hits. Any-hit rate of the full collection: about 11%. Calls come from the whole dose curve; as a rule, active = well fitted curve in the direction sought with a large enough effect; inconclusive = small, poorly fitted or top-dose-only effect, or another doubt; inactive = no such curve, though single readings can be large; an effect the other way counts as inactive or inconclusive. Potency is the fitted concentration of half-maximal effect.

SMILES | PLK1 PBD block | HP1b chromo inh | JMJD2A Tudor inh | VDR inh | G9a block | BAZ2B inh
Fc1cccc(CN2CCCCCCC2)c1 | 4.0% | ? | 2µM* | -7.7% | 12.6µM* | ?
CC(C)C(=O)N1CCN(c2nc(-c3ccc(Cl)cc3)cs2)CC1 | -18.0% | 14.1% | -18.0% | 6.3% | ? | -21.7%
OC(COC(c1ccccc1)c1ccccc1)CN1CCOCC1 (stereo not given) | 29.9µM* | 17.7% | ? | -24.6% | 0.6% | 2.9%
O=C(CSc1nc2ccccc2s1)NC(=O)NCc1ccco1 | -21.7% | -1.3% | ? | -8.7% | 44.7µM* | ?
O=C(NCc1ccco1)C1CN(S(=O)(=O)c2ccccc2)CCN1S(=O)(=O)c1ccccc1 (stereo not given) | 1.1% | 16.0% | -14.9% | -15.7% | ? | 3.4%
CC(C)(C)OC(=O)NC1CC2CCCC(C1)N2Cc1ccccc1 (stereo not given) | -8.0% | 23.1% | 10.5% | 17.1% | nt | 4.6%
Brc1c(OCCOCCn2cncn2)ccc2ccccc12 | 16.8µM* | -4.3% | -16.8%[11.4 µM] | -5.9% | 7.5%[59 µM] | -1.3%
O=C(Nc1ccc(F)cc1)c1cccc(N2C(=O)C3C4CCC(C4)C3C2=O)c1 (stereo not given) | -3.0% | 27.1% | 17.9% | -4.3% | 3.16µM* | -1.4%
C[C@@H](CCc1ccccc1)NC[C@H](O)c1ccc(O)c(C(N)=O)c1 | nt | nt | nt | -16.1% | -5.8%[12.7 µM] | nt
Cc1cc(C)c2c(-n3cccc3)c(C(=O)NNS(=O)(=O)c3ccc(Br)cc3)sc2n1 | ? | 11.7% | 56.2µM* | 4.5% | ? | ?
Cc1cc(C)nc(NS(=O)(=O)c2ccc(NC(=S)NC(=O)c3cccnc3)cc2)n1 | -23.7% | -1.8% | -16.0% | -7.0% | 50.1µM* | -16.7%
O=C(O)c1ccc(COc2ccc3ccccc3c2/C=C2/NC(=O)N(Cc3ccc(F)cc3)C2=O)cc1 | ? | ? | 20µM* | -5.0% | ? | 28.2µM*
CCN(CC)CCNc1ccc(CO)c2oc3cc(Cl)ccc3c(=O)c12 | -2.4% | nt | nt | nt | nt | nt
COc1cc(/C=N/Nc2cccc(C)c2)cc(Br)c1O | -23.1% | ? | 50.1µM* | 4.8% | 8.91µM* | 44.7µM*
COc1ccc(-c2ccc(C3C4C=CCC(C)C4C(=O)N3Cc3ccccc3)c(F)c2)cc1 (stereo not given) | nt | 25.0% | -12.4% | -7.5% | nt | nt
CCn1c(CCCc2ccc(OC)c(C)c2)n[nH]c1=S | 0.6% | 38.3% | ? | -1.3% | nt | -10.7%
CCOC(=O)c1scc(-c2ccc(C)cc2)c1S(=O)(=O)Nc1cc(OC)ccc1OC | nt | -21.7% | ? | 17.3% | ? | ?
Cc1ccc(NC(=O)CN2CCCN(S(=O)(=O)c3ccc(Br)s3)CC2)cc1 | -13.2% | 35.5% | -20.8% | -12.9% | 50.1µM* | -2.5%
CCC1CCCCN1CCCNC(=O)CCC(=O)N1CCOc2ccccc21 (stereo not given) | -3.6% | 1.3% | -14.8% | -0.6% | nt | 35.4%
S=c1[nH]nc(-c2cc(-c3ccccc3)n[nH]2)n1/N=C/c1c(Cl)cccc1Cl | ? | 6.1% | 44.7µM* | -2.0% | 3.98µM* | 79.4µM*
C=CCN1C(=O)/C(=C\c2ccc(OC(=O)c3ccco3)c(OC)c2)SC1=S | 3.2% | -20.1% | ? | -2.3% | 14.1µM* | 10µM*
CCCCCn1c(N)c(-c2nc3ccccc3o2)c2c([N+](=O)[O-])nn(C)c(=O)c21 | -29.1% | 21.0% | 44.7µM* | -14.1% | -33.6%[59 µM] | ?
C(=N\Nc1nc2ccccc2[nH]1)/c1ccccc1 | -10.1% | 29.9% | -17.5% | -18.4% | -12.1%[12.7 µM] | -22.0%
COc1cccc(Nc2nc(C#N)nc(NC3CCCC3)n2)c1 | nt | nt | -2.7% | nt | nt | nt
Cc1[nH]c(C)c(S(=O)(=O)NCc2ccc(N(C)C)cc2)c1C(=O)N1CCCC1 | 2.5% | 4.9% | -11.4% | 5.7% | ? | -23.7%
SMILES | PLK1 PBD block | HP1b chromo inh | JMJD2A Tudor inh | VDR inh | G9a block | BAZ2B inh
CN(C)C(=O)c1cc(C(=O)c2ccc(F)cc2C(F)(F)F)c[nH]1 | -6.1% | 53.6% | -9.8% | -4.1% | 1.6%[2.33 µM] | -4.3%
COc1ccc(-c2cn(-c3ccccc3)c(=S)[nH]2)cc1OC | 21.2µM* | -6.0% | -33.1% | 0.1% | 8.91µM* | ?
Cc1nn(CCC(=O)NNC(=S)Nc2ccccc2)c(C)c1Br | -13.0% | 23.3% | -7.9% | 10.2% | 12.6µM* | 8.2%
CC(=O)c1ccc(N2CCN(C(=O)C3CCN(S(=O)(=O)c4cccc5nonc45)CC3)CC2)cc1 | nt | 15.3% | -9.0% | -6.2% | 5.4%[59 µM] | -13.2%
COc1ccccc1Nc1nc(-c2cccc([N+](=O)[O-])c2)cs1 | -2.4% | -14.0% | ? | -17.1% | ? | ?
O=C(Cc1ccccc1)Nc1sc2c(c1C(=O)Nc1ccccc1)CCCCC2 | nt | 15.6% | ? | ? | ? | ?
COC(=O)CN1C(=O)[C@H]2[C@@H](c3ccc(C)o3)N3C(=O)CN(Cc4ccc(-c5ccccc5)cc4)C(=O)[C@@]3(C)[C@H]2C1=O | -16.2% | 33.5% | -19.7% | ? | 39.8µM* | -17.7%
C=CCN=C1NN=C(c2ccc3c(c2)OCCO3)CS1 | -22.6% | -3.9% | -33.8% | -11.4% | 39.8µM* | -34.5%
Cc1ccccc1NC(=S)Nn1cnnc1 | 15µM* | ? | -24.8% | ? | nt | ?
O=C(Cn1nnc2ccccc2c1=O)NCc1ccco1 | -5.5% | -0.7% | -24.5% | 8.9% | ? | -32.1%
Cc1ccc(Cl)cc1NC(=O)C1CCCN(S(C)(=O)=O)C1 (stereo not given) | 0.0% | 25.0% | -8.0% | -17.8% | -8.0% | -9.6%
CN1C/C(=C/c2ccncc2)C(=O)/C(=C/c2ccncc2)C1 | -8.9% | 35.7% | 0.0% | -7.1% | 50.1µM* | -34.9%
C=C(C)C(=O)Nc1cccc(C2=NOC3(C2)C[C@@H](C(N)=O)N(C(=O)/C(C)=C/C)C3)c1 (stereo not given in full) | ? | 3.55µM* | 3.16µM* | -5.1% | ? | 1.78µM*
COc1cc(OC)c(NC2=C(c3ccc(C(F)(F)F)cc3)C(=O)c3ccccc32)cc1Cl | nt | ? | 20µM* | 9.1% | ? | ?
O=C(CCn1cnnn1)Nc1ccc(Cl)cc1Cl | 3.77µM* | 10.2% | -21.3% | -17.5% | 33.1%[12.7 µM] | ?
C=CCn1c(-c2cccc(OC)c2)n[nH]c1=S | -3.2% | 3.4% | 11.2µM* | 9.4% | 7.08µM* | 6.5%
ON(CCc1ccccn1)Cc1ccccc1 | 1.9% | 44.2% | -7.6% | -22.3% | nt | nt
CNC(=O)C1(C(F)(F)F)C/C(=C\Cc2ccccc2)CCCO1 (stereo not given) | nt | 34.7% | -9.7% | -6.3% | nt | nt
O=C(Cc1c[nH]c2ccccc12)NCc1ccc(Cl)cc1Cl | 29.9µM* | -22.0% | ? | -21.7% | 1.0%[59 µM] | -37.2%
Cc1ccccc1C1=CCN(c2ncc(NC(=O)c3ccc(Cl)cc3)cc2C(=O)O)CC1 | nt | ? | 79.4µM* | -7.5% | ? | 50.1µM*
